Screening results from PubChem BioAssay.
Compounds with a hit are over-represented: about 10% of the library has one in this group of screens.
NIH3T3 tox: Cytotoxic Profiling in NIH 3T3 Cell Line of Diverse Libraries Using Quantitative High-Throughput Screening. NIH 3T3 viability, CellTiter-Glo ATP luminescence, 48-72 h. Potency, µM (series often up to 96.7 µM), without a hit: at the highest dose activity change, negative = cytotoxicity, actives largely listed as inhibitors. hit rate 4.3% among 94,000; note: nearly all actives have a fitted effect of over 55% in size
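Luminescent ATP readout (CellTiter-Glo, 10 min RT) after 48 or 72 hr compound exposure of NIH 3T3 cells seeded at 400 cells/well in 1536-well format; quantitative HTS.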
NPR1 antag: Natriuretic polypeptide receptor (hNpr1) antagonism - Primary qHTS; HEK293 hNpr1 GloSensor cGMP, ANP-stimulated luminescence; Potency, µM (series often up to 46.3 µM), without a hit: at the top dose activity change, negative = inhibition, most hits filed as inhibitors; hit rate 1.6% among 76,000; calls by dose curve; note: nearly all actives have a fitted effect of over 60% in size
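HEK293 cells stably expressing human Npr1 and cGMP GloSensor pGS-40F, loaded 2 h with 2% GloSensor reagent, given compound 30 min at room temperature. Luminescence read before and 20 min after 0.1 nM hNppA.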
GPT2 inhibitor: Primary qHTS assay for inhibitors of Glutamate pyruvate transaminase 2 (GPT2); Potency, µM (doses to about 57.7 µM), for the others: top-dose activity change, negative = inhibition, usual class: inhibitors; hit rate 0.25% among 100,000; Alanine aminotransferase 2 (Homo sapiens), Q8TD30; AID 1671188, 2021; Recombinant GPT2, coupled pyruvate oxidase/HRP Amplex Red fluorescence; note: nearly all actives have a fitted effect of over 60% in size
Target sequence (Q8TD30 whole entry, looked up): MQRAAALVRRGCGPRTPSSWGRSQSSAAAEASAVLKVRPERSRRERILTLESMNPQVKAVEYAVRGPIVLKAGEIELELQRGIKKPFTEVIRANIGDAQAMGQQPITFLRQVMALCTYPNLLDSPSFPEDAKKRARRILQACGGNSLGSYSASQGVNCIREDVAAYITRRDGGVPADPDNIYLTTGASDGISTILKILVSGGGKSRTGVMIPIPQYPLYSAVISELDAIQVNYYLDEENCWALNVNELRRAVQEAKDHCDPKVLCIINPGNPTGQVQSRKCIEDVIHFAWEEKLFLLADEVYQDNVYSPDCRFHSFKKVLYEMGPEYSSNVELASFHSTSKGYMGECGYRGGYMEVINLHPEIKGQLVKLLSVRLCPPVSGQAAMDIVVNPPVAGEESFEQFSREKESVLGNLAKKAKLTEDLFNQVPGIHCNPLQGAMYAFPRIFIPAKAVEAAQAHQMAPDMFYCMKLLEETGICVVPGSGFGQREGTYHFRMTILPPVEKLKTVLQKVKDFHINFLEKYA
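Recombinant GPT2 (10ng/uL) with 250uM a-KG and 2mM L-alanine, 30 min at room temperature, in HEPES pH 7.5 buffer. Pyruvate detected by pyruvate oxidase/HRP/Amplex Red fluorescence after 30 min in the dark; AOA (50uM) as positive control.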
Luciferase inh: Firefly luciferase inhibition profiling of diverse chemical library using quantitative high-throughput screening | purified P. pyralis luciferase, luminescence, biochemical | Potency, µM (series often up to 115 µM), usual class: inhibitors | hit rate 2.5% among 76,000 | AID 1347043, 2019; note: nearly all actives have a fitted effect of over 65% in size
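Inhibitors were tested against purified firefly luciferase in a biochemical, low-substrate format (both substrates at 10uM) and luminescence measured with a CCD imager.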
HEK293 tox: Cytotoxic Profiling in HEK 293 Cell Line of Diverse Libraries Using Quantitative High-Throughput Screening | HEK 293 viability, ATP luminescence (CellTiter-Glo), 48-72 h | Potency, µM (highest dose often 115 µM), for the others: at the top dose activity change, negative = cytotoxicity, usual class: inhibitors | hit rate 6.6% among 94,000; note: nearly all actives have a fitted effect of over 60% in size
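HEK 293 seeded at 250 cells/well receive compound via pintool. After 48 or 72 hr at 37 degree Celsius, 5% CO2 and 95% humidity, CellTiter-Glo is dispensed and luminescence read following 10 min at room temperature.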
* hit, by the source's call; i = inactive; ? = inconclusive; / = not tested or not shown; [ ] = another dose, or the depositor's remark. Unless noted, calls come from the whole dose curve; as a rule, active = well fitted curve in the direction sought with a large enough effect; inconclusive = small, poorly fitted or top-dose-only effect, or another doubt; inactive = no such curve, though single readings can be large; an effect the other way counts as inactive or inconclusive. % is set by controls: 0 for no effect and ±100 for the full control effect; potency is the fitted concentration of half-maximal effect.

SMILES	NIH3T3 tox	NPR1 antag	GPT2 inhibitor	Luciferase inh	HEK293 tox
CC(=O)N1CC2(CCN(CC3CC3)C2)Cc2ccccc21 (stereo not given)	-9.3%[138 µM]	/	-6.3%[88.5 µM]	/	-6.9%[172 µM]
C=C[C@H]1[C@H](O[C@@H]2O[C@H](CO)[C@@H](O)[C@H](O)[C@H]2O)OC=C2C(=O)OCC[C@]21O	/	/	i	/	/
CSCCNC(=O)C1CCCN(c2nccc(Nc3ccc(C)cc3)n2)C1 (stereo not given)	?	/	-0.4%	/	?
Cc1cc(Cn2cc3c4c(cccc42)[C@H](CC(C)C)N[C@H](C(=O)NCCN2CCCC2)C3)no1	22.4µM*	-7.0%	0.5%	i	28.2µM*
COc1ccc2c(c1)CN(C1CCN(C)CC1)CC[C@H]1COC(=O)N21	-1.3%[174 µM]	-0.4%[70.6 µM]	-6.3%[88.5 µM]	i	-11.2%[172 µM]
Cc1cccc(-c2noc([C@@H]3C[C@@H](O)CN3Cc3cccc(C#N)c3)n2)c1	?	-14.6%[70.6 µM]	4.1%[88.5 µM]	?	?
Cc1nn(-c2ccccc2[N+](=O)[O-])c(C)c1[C@@H]1C=C[C@@H](NCc2ccc(F)cc2)C1	89.1µM*	-10.4%[70.6 µM]	i	?	100µM*
Cc1cnc(C2CCOCC2)n1C1CCN(C(=O)Nc2ccc3c(c2)OCCO3)CC1	-10.5%	1.8%	i	35.5µM*	-16.7%
Cc1ccnn1CC(=O)N1CCOc2c(O)cc(-c3cccc(Cl)c3)cc2C1	?	-28.3%	-8.4%	i	?
COc1ccc2c(c1)CCN=C2C[C@H]1CN(C(=O)c2cccs2)CC[C@H]1CC(=O)O	-4.2%[174 µM]	-11.4%[70.6 µM]	?	i	-8.4%[172 µM]
O=C(NCc1ccnc2[nH]ccc12)c1ccccc1Cl	-9.4%[138 µM]	5.2%[70.6 µM]	4.4%[88.5 µM]	i	-14.0%[172 µM]
O=C1c2cnc(-c3ccc(Oc4ccccc4)cc3)nc2OCCN1CC1CC1	28.2µM*	7.08µM*	-10.8%[88.5 µM]	?	?
CC(C)c1cccc(NC(=O)CN2C(=O)C(c3ccccc3)=NC23CCCC3)c1	?	?	2.0%	i	35.5µM*
COc1ccc(NC(=O)Cn2c(N3CCN(c4ccccc4)CC3)nc(C)cc2=O)cc1Cl	?	-15.1%	i	i	?
COCCCNc1cc(-c2cccc(C(F)(F)F)c2)nc2c(C)noc12	?	-15.8%[70.6 µM]	2.7%[88.5 µM]	i	79.4µM*
COc1ccccc1NC(=O)CC1CCCN(c2cnn(CC3CC3)c(=O)c2)C1 (stereo not given)	35.5µM*	-20.4%	-6.1%	i	1.3%
COc1ccc(-c2noc(CN3CCN(c4ccccc4)CC3C)n2)c(OC)c1OC (stereo not given)	-11.3%	4.3%	?	i	?
CNC(=O)CCn1ncc2cc(OCc3ccccc3-c3ccccc3COC)ccc21	?	-7.5%[70.6 µM]	-0.4%[88.5 µM]	i	89.1µM*
Cc1noc(C)c1CC(=O)NC1CCCc2c1[nH]c1c(Cl)cccc21 (stereo not given)	20µM*	-11.0%	3.9%	i	?
O=C([C@@H]1C[C@H](F)CN1S(=O)(=O)c1cc(F)ccc1F)N1CCc2ccccc2C1	?	-1.5%	3.9%	i	-12.8%
COc1ccc(Nc2ccnc(N3CCCC(C(=O)NCc4cccc(F)c4)C3)n2)cc1 (stereo not given)	15.8µM*	/	2.1%	/	12.6µM*
COc1ccc(-n2nc(C)c([C@@H]3C=C[C@@H](NCc4ccc(F)cc4)C3)c2C)cc1	31.6µM*	?	-7.9%[88.5 µM]	25.1µM*	28.2µM*
Cc1nc(N2CCC(NCCCc3ccncc3)CC2)c2ccsc2n1	i	2.3%	-2.6%	i	?
Cc1cccc(-c2noc([C@@H]3C[C@@H](O)CN3C3CCOCC3)n2)c1	-28.6%[174 µM]	-5.9%[70.6 µM]	i	25.1µM*	?
COc1ccccc1CNC(=O)C1Cn2cccc2C(=O)N1CC(C)C (stereo not given)	-13.0%	2.6%	i	i	-0.9%
SMILES	NIH3T3 tox	NPR1 antag	GPT2 inhibitor	Luciferase inh	HEK293 tox
O=C(O)CCn1ncc2cc(OCc3ccc(-c4cncnc4)cc3)ccc21	44.7µM*	3.2%[70.6 µM]	?	50.1µM*	-25.6%[172 µM]
O=C(c1ccccc1F)N1CCCN(c2ccc3nnc(-c4ccccc4)n3n2)CC1	-17.4%	/	/	/	?
COc1cc(CNC(=O)c2cc(-c3cccc(N(C)C)c3)cc3ncn(C)c23)ccn1	?	4.0%[70.6 µM]	i	?	70.8µM*
COc1cc(F)ccc1-c1nccc2c(=O)cc(N3CCOCC3)oc12	44.7µM*	1.6%[70.6 µM]	-0.3%[88.5 µM]	i	-6.4%[172 µM]
COc1ccc(NC(=O)c2cc3n(n2)CC(c2ccc4c(c2)OCO4)OC3)c(OC)c1 (stereo not given)	?	-4.6%	i	i	?
CNC(=O)[C@@H]1C[C@H](Oc2ccccc2)CN1S(=O)(=O)c1cccs1	i	2.8%	-1.4%	i	i
O=C(NCc1ccccc1Cl)C1CCCN1Cc1ccc(-c2cncnc2)cc1 (stereo not given)	?	/	-4.4%	/	?
c1ccc(CN2CC[C@H](c3nc4ncccc4[nH]3)C2)cc1	-20.5%[174 µM]	-18.4%[70.6 µM]	-1.4%[88.5 µM]	?	-16.2%[230 µM]
CC1CCN(C(=O)c2ccc(-c3ccc(N4CCSCC4)nc3)cc2)CC1	?	?	i	?	20µM*
COc1ccccc1C(C)N(C)C(=O)c1csc2nc(-c3ccccc3C)cn12 (stereo not given)	?	-9.2%	i	?	35.5µM*
CC(=O)N1CCC(N2C[C@H](O)C[C@H]2c2nc(-c3ccccc3)no2)CC1	-4.5%[138 µM]	0.8%[70.6 µM]	4.0%[88.5 µM]	i	-0.2%[172 µM]
CC(=O)N1CCCC2(C1)CN(C)c1ccc(C(=O)NCCc3ccccc3)cc12 (stereo not given)	-1.5%[138 µM]	7.3%[70.6 µM]	-1.6%[88.5 µM]	i	?
O=C(Nc1cccc(Cl)c1)c1cnc2c(c1)N([S+](=O)([O-])c1cccnc1)CCC2	?	5.2%[70.6 µM]	?	i	100µM*
CC1=C[C@@H](CNC(=O)C2CCCCC2)[C@H](C(C)C)C[C@H]1Cc1nc2c(C)cccc2[nH]1	25.1µM*	-19.1%[70.6 µM]	-13.7%[88.5 µM]	i	?
COc1ccccc1-c1nc(C(=O)NC2CC2)n2ccncc12	56.2µM*	-22.4%[70.6 µM]	-21.6%[88.5 µM]	i	?
CN(Cc1ccc(F)cc1)c1ccc2ncc(Nc3ccc4c(c3)OCCO4)n2n1	?	-19.1%[70.6 µM]	i	i	39.8µM*
